According to PubChem BioAssay AID504467 (National Center for Advancing Translational Sciences (NCATS), 2011):
Hit rate of the full screen: of about 330,000 compounds, about 7,700 (2.3%) were called active. Roughly 26% stayed inconclusive and do not appear here. Calls come from the whole dose curve; as a rule, active = well fitted inhibition curve with a large enough effect; inconclusive = small, poorly fitted or top-dose-only effect, or effect the other way; inactive = flat fitted curve, though single readings scatter. The list comes from a sample in which actives are over-represented; it also holds similar structures and randomly drawn compounds.

experiment: qHTS screen for small molecules that inhibit ELG1-dependent DNA repair in human embryonic kidney (HEK293T) cells expressing luciferase-tagged ELG1; conditions: HEK293T ELG1-luciferase reporter, luminescence, 16 h, DNA damage induced by 5-fluorouridine; series mostly up to 46.1 µM; activity change, negative = inhibition: at the top concentration; note: nearly all actives have a fitted effect of over 55% in size
How it was run: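 In this reporter screen, reduction of luminescence relative to DMSO vehicle indicated activity. Compounds and 5-fluorouridine were added together to 2,000 cells per well, incubated for 16 hr at 37 °C, then developed with ONE-Glo.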
% is set by controls: 0 for no effect and ±100 for the full control effect; potency is the fitted concentration of half-maximal effect.

Structure (SMILES)	activity change, negative = inhibition	Potency
COc1ccccc1C(=O)OCC(=O)Nc1cccc(S(=O)(=O)NC2=NCCCCC2)c1	-2.4% (inactive)	–
O=C(Nc1cccc2ccccc12)N1CCN(Cc2ccc3c(c2)OCO3)CC1	-2.1% (inactive)	–
CCCOP(=O)(c1ccc(N(C)C)cc1)C(O)c1cc(OC)c(OC)c(OC)c1 (stereo unspecified)	-8.9% (inactive)	–
CC(C#N)(NC(=O)CN1CCN(S(=O)(=O)c2cc(C(F)(F)F)ccc2Cl)CC1)C1CC1 (stereo unspecified)	2.4% (inactive)	–
COc1ccc(C(=O)NC(=S)Nc2ccccc2N2CCN(S(C)(=O)=O)CC2)cc1OC	–	14.6 µM (active)
O=C(COC(=O)c1ccc(O)cc1O)c1ccc2c(c1)OCCO2	0% (inactive)	–
CCCCNC(=O)c1ccccc1NC(=O)C1=C(C)OCCS1	1.59% (inactive)	–
O=C(CCC1CCCCC1)Nc1cc(C(F)(F)F)ccc1N1CCOCC1	-4.46% (inactive)	–
COc1ccc(-c2nc(CS(=O)(=O)CC(=O)NCc3cccc(Br)c3)c(C)o2)cc1	-4.23% (inactive)	–
CC(C)(C)c1ccc(NC(=O)NCc2ccco2)cc1	29.5% (inactive)	–
CC(Cc1cccs1)N(Cc1ccc(Cl)cc1)C(=O)c1ccncc1 (stereo unspecified)	-6.31% (inactive)	–
Cc1cccc(S(=O)(=O)N2CN(CC3CCCO3)c3nc4ccccc4nc32)c1 (stereo unspecified)	3.28% (inactive)	–
Cc1nn(-c2ccccc2)c(C)c1NC(=O)COC(=O)c1cc(Cl)ccc1O	11.5% (inactive)	–
COc1ccc(C(=O)NC(=S)Nc2ccc(N3CCCC3)cc2)cc1OC	26.5% (inactive)	–
COc1cc2c(cc1OC)CN(C(=O)c1cc(=O)c3ccccc3o1)CC2	–	8.2 µM (active)
Cc1ccc(F)cc1NC(=O)CSCc1c(C)noc1C	23.3% (inactive)	–
Cc1cc(N2CCCC2)ccc1NC(=O)COc1ccc(Cl)cc1	-10.8% (inactive)	–
Cc1ccc(N2C(=O)N3[C@@H]4c5ccccc5OC[C@@H]4[C@@H](c4ccccc4)[C@@]3(C)C2=O)cc1	-0.661% (inactive)	–
COCCN(CCOC)S(=O)(=O)NC[C@H]1O[C@@H](n2cnc3c(N)ncnc32)[C@H](O)[C@@H]1O	-3.78% (inactive)	–
COc1ccc(C(=O)Nc2ccc3nc(N4CCCCC4)cc(C)c3c2)cc1OC	–	23.1 µM (active)
Cc1ccc(-c2ccc(=O)n(Cc3ccc(F)cc3Cl)n2)cc1	-0.564% (inactive)	–
CN(C)C(CNC(=O)c1cccc(S(=O)(=O)Nc2ccc(Br)cc2)c1)c1ccco1 (stereo unspecified)	-0.472% (inactive)	–

Structure (SMILES)	activity change, negative = inhibition	Potency
CCN(CC(=O)Nc1cccc(S(=O)(=O)N2CCCCC2)c1)Cc1ccccc1	-1.55% (inactive)	–
CC(C)[C@H](NC(=O)N1CCn2c1nc1ccccc12)C(=O)NCCc1ccccc1	6.27% (inactive)	–
COc1cccc(CCNC(=O)c2cccc(NC(=O)C3=C(C)OCCS3)c2)c1	–	20.6 µM (active)
O=C(Nc1ccc(N2CCOCC2)c(Cl)c1)c1ccc(S(=O)(=O)N2CCOCC2)cc1	-11.2% (inactive)	–
CCN(CC)S(=O)(=O)c1ccc(N2CCOCC2)c(NC(=O)c2ccc(=O)n(C)n2)c1	9.63% (inactive)	–
COc1ccc(CNC(=O)/C(C#N)=C/c2cccc(OC)c2OC)cc1	-0.822% (inactive)	–
COc1cccc(CNC(=O)C2CCCN(c3ncnc4c3nc3n4CCCCC3)C2)c1 (stereo unspecified)	–	18.3 µM (active)
CC(C)(O)C#Cc1ccc(CN2CCC(CO)(CCc3ccccc3)CC2)cc1	-8.27% (inactive)	–
CCC1CCCCN1C(=O)CSc1nc2c(c(=O)n1C)SC(C)C2 (stereo unspecified)	-8.54% (inactive)	–
Cc1noc(COc2ccccc2OCC(O)CNC(C)(C)C)n1 (stereo unspecified)	7.78% (inactive)	–
COCCCNC(=O)CC1C[C@H](C(=O)N2CCCCC2)[C@@]2(CCc3ccccc3)c3[nH]c4ccccc4c3CCN2C1=O (stereo partly specified)	7.79% (inactive)	–
O=C1C(Cc2ccc(O)cc2)NC(=S)N1Cc1ccccc1 (stereo unspecified)	2.47% (inactive)	–
Cc1cc2oc(=O)cc(CN3CCN(S(=O)(=O)c4cccs4)CC3)c2cc1C(C)C	–	2.31 µM (active)
CN(CC(=O)Nc1c(Cl)cccc1Cl)C(=O)CC1OC(=O)c2ccccc21 (stereo unspecified)	10.4% (inactive)	–
COc1ccc(C)cc1Nc1nc(-c2c(C)[nH]c3ccccc23)cs1	-10.1% (inactive)	–
COCCN(CCOC)c1nc(N)c2c(N)nc3c(c2c1C#N)CC(=O)N3Cc1ccc(Cl)cc1	–	5.17 µM (active)
CCCC(=O)Nc1nnc(-c2ccccc2)o1	16.7% (inactive)	–
COc1ccc(CCN2CNc3c(c(=O)n(C)c(=O)n3C)C2)cc1OC	-11% (inactive)	–
Cc1cc(=O)[nH]c(SCC(=O)N2c3ccccc3CC2C)n1 (stereo unspecified)	11.9% (inactive)	–
COc1ccc(S(=O)(=O)N2CCOC23CCN(S(=O)(=O)c2ccc([N+](=O)[O-])cc2)CC3)cc1	9.51% (inactive)	–
Cc1cccc(NC(=O)N(Cc2cc3cc(C)cc(C)c3[nH]c2=O)CC2COCCO2)c1 (stereo unspecified)	–	11.6 µM (active)
COc1ccc(CCNC(=O)COC(=O)c2cc(=O)c3ccccc3o2)cc1	10.5% (inactive)	–

Structure (SMILES)	activity change, negative = inhibition	Potency
CC(=O)c1cccc(NC(=O)c2ccncc2)c1	-4.98% (inactive)	–
COc1ccc(NC(=O)Cn2nnc(C(=O)NCCc3ccc(OC)c(OC)c3)c2N)cc1	-0.109% (inactive)	–
CCCc1cc(=O)oc2cc(OCC(=O)Nc3ccc(CN4CCOCC4)cc3)c(Cl)cc12	-13.1% (inactive)	–
NS(=O)(=O)c1ccc(NC(=O)COC(=O)c2c3c(nc4ccccc24)/C(=C\c2ccc4c(c2)OCO4)CCC3)cc1	–	20.6 µM (active)
Cn1cc(/C=C/c2nc3ccccc3c(=O)n2-c2cccc([N+](=O)[O-])c2)c2ccccc21	5.73% (inactive)	–
Cc1ccc(CNC(=O)c2cc(-c3ccccc3C)n(CC3CC(c4cccc([N+](=O)[O-])c4)=NO3)n2)cc1 (stereo unspecified)	-6.87% (inactive)	–
Cc1cccc(N2CC(C(=O)Nc3ccccc3N3CCCC3)CC2=O)c1C (stereo unspecified)	-3.99% (inactive)	–
Cc1cc(C)c(C)c(S(=O)(=O)N2CCN(C(=O)c3ccc4c(=O)n5c(nc4c3)CCC5)CC2)c1C	-26.1% (inactive)	–
c1ccc2c(NCC3CCCO3)nc(-c3ccncc3)nc2c1 (stereo unspecified)	–	18.4 µM (active)
CN1CCN(Cc2nc3c(c(=O)n(C)c(=O)n3C)n2Cc2cccc3ccccc23)CC1	-2.34% (inactive)	–
O=C(NCC(c1ccco1)N1CCc2ccccc21)c1cccc(F)c1 (stereo unspecified)	-6.47% (inactive)	–
CCc1nnc(NC(=O)CSc2nc3c(c(=O)n2-c2ccccc2OC)SCC3)s1	–	20.6 µM (active)
CC(C)Cn1c(N)c(C(=O)NCc2cccs2)c2nc3ccccc3nc21	–	9.2 µM (active)
COc1cc(NS(=O)(=O)c2ccccc2)ccc1-n1nc(C)cc1C	1.2% (inactive)	–
Cc1cc(-n2nc(C)cc2C)n2nc(C)c(-c3ccccc3)c2n1	-15.9% (inactive)	–
CN(C)C(=O)CCc1ccc2c3c([nH]c2c1)[C@]1(CCc2ccccc2)[C@@H](C(=O)N2CCCCC2)C[C@H](CC(=O)NCCC2=CCCCC2)C(=O)N1CC3	-29.9% (inactive)	–
CCn1c(SCC(=O)Nc2ccccc2F)nc2c(c1=O)SC(C)C2 (stereo unspecified)	-13.6% (inactive)	–
Cc1nn(-c2ccccc2)c(C)c1NC(=O)CCl	-3.28% (inactive)	–
Cc1nnc(SCC(=O)Nc2cccc(N)c2)n1-c1ccccc1	-9.23% (inactive)	–
CN(C)/N=C/c1cn(-c2ccccc2)nc1-c1cccnc1	-24.6% (inactive)	–
N#CC1=C(SCc2ccc(C#N)cc2)N=C(N)C(c2nc(-c3ccccc3)cs2)C12CCCCC2 (stereo unspecified)	-13.3% (inactive)	–
O=C(Nc1ccccc1F)c1ccc(S(=O)(=O)N2CCCCCC2)cc1	-0.132% (inactive)	–
